High-throughput results from PubChem.
Rows were chosen to be rich in hits. Some 3.5% of all compounds tested hit in one or more screens of this group.
BoNT-A LC inh2: blocks Botulinum neurotoxin A light chain protease; inhibition, % at 10 µM; 360,000 tested, 0.17% active; AID 588499; multiplex microsphere protease substrate cleavage, flow cytometry; in the data active = inhibition above about 30%; also: plate controls were buffer without enzyme for full effect and enzyme alone for no effect
Anthrax LF inh2: anthrax lethal factor protease inhibition; 360,000 tested, 0.12% active; multiplex microsphere protease cleavage assay, LF; inhibition, % at 10 µM; P15917; AID 588501; in the data active = inhibition above about 30%; also: plate controls were buffer without enzyme for full effect and enzyme alone for no effect
Autofluor counter: flagged as autofluorescent in microsphere protease counterscreen | AID 624483 | compound autofluorescence counterscreen, microsphere flow cytometry; stronger effect = higher value | 360,000 tested, 3.1% active | fluorescence intensity (test concentration not listed); in the data active = fluorescence intensity above about 16000
BoNT-F LC inh: inhibitors of Botulinum neurotoxin F light chain protease. Multiplex microsphere protease cleavage assay, flow cytometry. inhibition, % at 10 µM. 360,000 tested, 0.22% active; in the data active = inhibition above about 35%, passing the limit was not always enough; also: plate controls were buffer without enzyme for full effect and enzyme alone for no effect
BoNT-A LC CP2: blocks botulinum neurotoxin A light chain protease. shares compounds with BoNT-A LC inh2. multiplex microsphere protease cleavage assay, flow cytometry. inhibition, % at 10 µM. 150 tested, 10% active; in the data active = inhibition above about 24%
LF protease CP2: inhibitors of Bacillus anthracis lethal factor protease; 150 tested, 7% active; inhibition, % at 10 µM; multiplex microsphere protease cleavage assay; shares compounds with BoNT-A LC inh2; AID 602327
BoNT-F LC CP2: blocks botulinum neurotoxin F light chain protease | shares compounds with BoNT-A LC inh2 | multiplex microsphere protease cleavage assay, flow cytometry | inhibition, % at 10 µM | 150 tested, 7% active
An asterisk follows results filed as active. Rule as the data show it, unless noted: active = inhibition above about 25%; inactive = the rest.

COc1ccc(Cc2c(-c3ccc(OC)c(OC)c3)nc3cc(C)c(Br)c(C)n23)c(C)c1 was read as BoNT-A LC inh2 0.4, Anthrax LF inh2 -20.9, Autofluor counter 4775, BoNT-F LC inh -6.7, BoNT-A LC CP2 2.0, LF protease CP2 -1.2 and BoNT-F LC CP2 3.5.
CNC(=O)c1c[nH]c2ccc(S(=O)(=O)Nc3cccc(SC)c3)cc2c1=O was read as BoNT-A LC inh2 -1.7, Anthrax LF inh2 2.5, Autofluor counter 3751 and BoNT-F LC inh 8.4.
For Cc1cccc(C)c1OCC(=O)Nc1ccc2c(c1)C(=O)NC2=O the results were BoNT-A LC inh2 2.0, Anthrax LF inh2 1.3, Autofluor counter 5529 and BoNT-F LC inh 2.2.
For COc1ccc(N2C(=O)CC(C)(C)CC2=O)cc1OC the results were BoNT-A LC inh2 -0.3, Anthrax LF inh2 -6.5, Autofluor counter 3727 and BoNT-F LC inh -16.5.
`CCc1cccc2c(C(=O)COC(=O)c3ccccc3)c[nH]c12` gave BoNT-A LC inh2 0.7, Anthrax LF inh2 0.9, Autofluor counter 2332, BoNT-F LC inh -7.6, BoNT-A LC CP2 7.6, LF protease CP2 13.5 and BoNT-F LC CP2 24.9*.
`COc1cc(NC(=O)c2cc(-c3cccnc3)nc3ccc(Br)cc23)cc(OC)c1` gave BoNT-A LC inh2 1.5, Anthrax LF inh2 -5.5, Autofluor counter 4404 and BoNT-F LC inh -3.4.
CC1CCN(c2ccc3c(c2)S(=O)(=O)c2cccc(C(=O)NC[C@@H]4CCCO4)c2C3=O)CC1 was read as BoNT-A LC inh2 2.1, Anthrax LF inh2 4.2, Autofluor counter 3805, BoNT-F LC inh -5.5, BoNT-A LC CP2 2.0, LF protease CP2 0.8 and BoNT-F LC CP2 5.4.
COCCOC(=O)c1c(N)n(Cc2ccccc2)c2nc3ccccc3nc12 was read as BoNT-A LC inh2 3.5, Anthrax LF inh2 -0.4, Autofluor counter 4009 and BoNT-F LC inh inconclusive.
`Fc1ccc(-c2nc3ccc(Br)cn3c2Cc2ccsc2)cc1` gave BoNT-A LC inh2 32.0*, Anthrax LF inh2 24.6, Autofluor counter 6185, BoNT-F LC inh -3.4, BoNT-A LC CP2 13.6, LF protease CP2 11.1 and BoNT-F LC CP2 0.2.
Screening O=C(COC(=O)c1cncc(Br)c1)NC12CC3CC(CC(C3)C1)C2 returned BoNT-A LC inh2 72.1*, Anthrax LF inh2 57.5*, Autofluor counter 4039, BoNT-F LC inh 8.5, BoNT-A LC CP2 29.1*, LF protease CP2 29.5* and BoNT-F LC CP2 3.2.
Screening COc1cc(CC(=O)OCC(=O)c2c[nH]c3ccccc23)cc(OC)c1OC returned BoNT-A LC inh2 50.2*, Anthrax LF inh2 24.6, Autofluor counter 10228, BoNT-F LC inh -13.1, BoNT-A LC CP2 14.8, LF protease CP2 15.9 and BoNT-F LC CP2 -1.2.
For O=C(COc1ccccc1)Nc1cccc(-c2nc3ccccc3[nH]2)c1 the results were BoNT-A LC inh2 -0.3, Anthrax LF inh2 0.2, Autofluor counter 1958 and BoNT-F LC inh -3.4.
Screening Cc1cc(C)nc(NN2C(=O)/C(=C/c3ccc(O)cc3)SC2=S)n1 returned BoNT-A LC inh2 3.4, Anthrax LF inh2 6.3, Autofluor counter 7834 and BoNT-F LC inh -0.4.
CCC(=NCc1ccc2c(c1)OCO2)c1c(O)n(C)c(=O)n(C)c1=O was read as BoNT-A LC inh2 1.7, Anthrax LF inh2 -0.2, Autofluor counter 3898 and BoNT-F LC inh 3.1.
Screening O=C(NCc1ccc(F)cc1)c1cc(C2CCCN(C(=O)CCCc3ccccc3)C2)on1 (stereo not drawn) returned BoNT-A LC inh2 -1.1, Anthrax LF inh2 -3.6, Autofluor counter 4627 and BoNT-F LC inh -0.3.
Cc1cc2cc(CNC(=O)c3ccc(C)c([N+](=O)[O-])c3)ccc2[nH]1 was read as BoNT-A LC inh2 64.8*, Anthrax LF inh2 -68.9, Autofluor counter 3000, BoNT-F LC inh -89.0, BoNT-A LC CP2 4.1, LF protease CP2 3.3 and BoNT-F LC CP2 7.9.
For O=S(=O)(c1ccccc1)c1nc(-c2ccc(Cl)cc2)oc1NCCCN1CCOCC1 the results were BoNT-A LC inh2 -0.6, Anthrax LF inh2 -3.2, Autofluor counter 6531 and BoNT-F LC inh 3.4.
`COc1ccc(Cc2c(-c3ccc(OC)c(OC)c3)nc3c(C)cc(Br)cn23)c(C)c1` gave BoNT-A LC inh2 31.6*, Anthrax LF inh2 20.0, Autofluor counter 7593, BoNT-F LC inh -3.1, BoNT-A LC CP2 10.7, LF protease CP2 8.5 and BoNT-F LC CP2 -1.8.
Screening C[C@@H]1CN([C@@H](C)CO)C(=O)CCCn2nncc2CO[C@@H]1CN(C)S(=O)(=O)c1ccc2ccccc2c1 returned BoNT-A LC inh2 0.1, Anthrax LF inh2 -2.2, Autofluor counter 3813 and BoNT-F LC inh -5.7.
For N#Cc1cccc(C(c2nnnn2C2CCCC2)N2CCC(Cc3ccccc3)CC2)c1 (stereo not drawn) the results were BoNT-A LC inh2 -1.3, Anthrax LF inh2 -1.5, Autofluor counter 5535 and BoNT-F LC inh -2.1.
Screening Cc1[nH]c2ccccc2c1C(=O)COC(=O)Cn1c(C(F)(F)F)nc2ccccc21 returned BoNT-A LC inh2 0.2, Anthrax LF inh2 -0.6, Autofluor counter 2691 and BoNT-F LC inh -4.1.
For COc1ccc(NC2c3ncccc3C(=O)N2Cc2ccccc2)c(OC)c1 (stereo not drawn) the results were BoNT-A LC inh2 -2.4, Anthrax LF inh2 -7.5, Autofluor counter 8556 and BoNT-F LC inh -48.6.
CCOc1ccc(NC(=O)CN(C)C(=O)c2ccc3c(c2)S(=O)(=O)N=C2CCCCCN23)cc1OCC was read as BoNT-A LC inh2 93.9*, Anthrax LF inh2 110.1*, Autofluor counter 5175, BoNT-F LC inh 87.4*, BoNT-A LC CP2 2.5, LF protease CP2 -0.5 and BoNT-F LC CP2 1.1.
`COc1ccc(S(=O)(=O)NCc2ccc3c(c2)cc(C)n3C)cc1` gave BoNT-A LC inh2 79.4*, Anthrax LF inh2 -94.5, Autofluor counter 1230, BoNT-F LC inh -108.5, BoNT-A LC CP2 24.2*, LF protease CP2 13.9 and BoNT-F LC CP2 -15.3.
For CC(C)(C)c1ccc(CC(=O)N2CCC2(C)C(=O)N2CCCCC2)cc1 (stereo not drawn) the results were BoNT-A LC inh2 -0.3, Anthrax LF inh2 -1.7, Autofluor counter 3751 and BoNT-F LC inh -8.4.
`CCCCCCCCOc1ccc(C(=O)O)cc1` gave BoNT-A LC inh2 -0.4, Anthrax LF inh2 -3.5, Autofluor counter 4213 and BoNT-F LC inh -9.4.
For CN=c1nc(-c2ccccc2)n(-c2ccccc2)s1 the results were BoNT-A LC inh2 3.1, Anthrax LF inh2 -0.1, Autofluor counter 4486, BoNT-F LC inh 48.2*, BoNT-A LC CP2 3.5, LF protease CP2 -3.5 and BoNT-F LC CP2 23.1.
Screening COC(=O)CNC(=O)COc1ccccc1 returned BoNT-A LC inh2 0.0, Anthrax LF inh2 1.5, Autofluor counter 2518 and BoNT-F LC inh 1.3.
For CCN(CC)S(=O)(=O)c1cccc(NC(=O)COC(=O)c2cncc(Br)c2)c1 the results were BoNT-A LC inh2 23.2, Anthrax LF inh2 39.2*, Autofluor counter 4126, BoNT-F LC inh 9.7, BoNT-A LC CP2 15.6, LF protease CP2 18.5 and BoNT-F LC CP2 14.1.
